Most compounds without a hit are left out; they make up all but 0.92% or so of the library.
Tb PYK inh – blocks Trypanosoma brucei pyruvate kinase; Q57TT1; TbPYK enzyme, Kinase-Glo Plus ATP luminescence, 45 min; Potency, µM (doses to about 76.8 µM), hits mostly inhibitors; 0.12% of 410,000 active; further: nearly all actives have a fitted effect of over 50% in size
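Quantitative HTS: titrated library compounds versus trypanosomal pyruvate kinase in TEA buffer (pH 7.2) containing KCl, MgCl2, BSA and Tween-20. Reactions were initiated with ADP, 130 uM final. Kinase-Glo Plus luminescence was read after 45 min at RT.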
NS1 function inh – blocks influenza NS1 protein function; Potency, µM (titrated, usually from 46.1 µM); 0.4% of 270,000 active; AID 2326; calls by dose curve; further: actives are rising curves; nearly all actives have a fitted effect of over 50% in size
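A cell-based growth assay was used: compounds that relieve NS1-induced slow growth of budding yeast raise OD600. Assay medium was yeast nitrogen base with ammonium sulphate and -URA supplement, pH 6.0, with 2% galactose.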
LmPK inhibitor – blocks Leishmania mexicana pyruvate kinase activity; Q27686; purified LmPK, Kinase-Glo ATP luminescence, 1 h; Potency, µM (titrated, usually from 57.5 µM), actives largely listed as inhibitors; 0.37% of 290,000 active; AID 1721
Target sequence (Q27686 whole entry, looked up): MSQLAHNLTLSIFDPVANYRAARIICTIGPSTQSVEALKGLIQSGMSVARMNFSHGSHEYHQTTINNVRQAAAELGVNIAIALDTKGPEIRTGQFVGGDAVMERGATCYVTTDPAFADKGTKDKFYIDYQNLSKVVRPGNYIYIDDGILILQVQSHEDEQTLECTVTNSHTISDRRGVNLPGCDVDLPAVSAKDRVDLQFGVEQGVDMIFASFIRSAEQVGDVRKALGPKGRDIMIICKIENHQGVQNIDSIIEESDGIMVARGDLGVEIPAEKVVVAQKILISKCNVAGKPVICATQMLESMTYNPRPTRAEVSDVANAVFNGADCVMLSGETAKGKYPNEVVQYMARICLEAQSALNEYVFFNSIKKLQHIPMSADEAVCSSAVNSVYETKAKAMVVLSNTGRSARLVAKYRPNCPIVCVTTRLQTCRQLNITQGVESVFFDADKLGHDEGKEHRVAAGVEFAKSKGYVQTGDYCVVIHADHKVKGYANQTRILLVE
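Kinase-Glo luminescence read after 1 h RT reaction of 0.1 nM LmPK with 0.5 mM PEP and 0.1 mM ADP. Activity scaled between uninhibited and enzyme-free controls.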
RE007 growth inh – less growth of the S. pombe RE007 Vpr strain. S. pombe RE007 Vpr strain, BacTiter-Glo ATP luminescence, 24 h. Potency, µM (titrated, usually from 92.2 µM), actives largely listed as inhibitors. 0.21% of 360,000 active; active means well fitted falling curve with a large enough effect; inconclusive means small, poorly fitted or top-dose-only effect; inactive means no such curve, though single readings can be large or run the other way; further: nearly all actives have a fitted effect of over 50% in size
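Fission yeast RE007 carrying one integrated HIV-1 vpr copy, seeded at OD 0.01 in PMG+AL medium with 23 nL pinned compound. Grown 24 h at 30 degrees; viability read by BacTiter-Glo luminescence after 5 min.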
AMA1 RON2 block – AMA1-RON2 (P. falciparum) interaction inhibition; AlphaScreen AMA1-biotinylated RON2 peptide binding; Potency, µM (top dose mostly 58.2 µM), most hits filed as inhibitors; 0.2% of 360,000 active; AID 720542; further: nearly all actives have a fitted effect of over 45% in size
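AMA1 (3D7) with his tag at 25 nM final met compounds first, then biotinylated RON2 peptide at 25 nM; detection used donor plus acceptor beads, 10 µg/mL apiece, read by AlphaScreen after 30 min at room temperature.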
Hits are given with their value; 0 = inactive; ? = inconclusive; - = no result shown; [ ] = another dose, or the depositor's remark. Unless noted, the call rests on the fitted dose curve; in most records, active means well fitted curve in the direction sought with a large enough effect; inconclusive means small, poorly fitted or top-dose-only effect, or another doubt; inactive means no such curve, though single readings can be large; an effect the other way counts as inactive or inconclusive.

SMILES	Tb PYK inh	NS1 function inh	LmPK inhibitor	RE007 growth inh	AMA1 RON2 block
O=S(=O)(Nc1cccnc1)c1cccc2cccnc12	-	0	-	-	-
Cc1ccc(N2C(=O)c3oc4cc(C)c(C)cc4c(=O)c3C2c2cccc(O)c2)nc1 (stereo unspecified)	0	-	-	-	-
CCN(Cc1ccccc1)C(=O)C(CC(C)C)NS(=O)(=O)c1ccc2c(c1)CCN2C(C)=O (stereo unspecified)	0	-	-	-	-
CCn1c(C(=O)N2CCCC(C(=O)NCCc3ccc(C)cc3)C2)cc2sccc21 (stereo unspecified)	35µM	0	0	0	0
COc1ccc(CNC(=O)c2ccc3c(c2)N(C)C(=O)CS3=O)cc1 (stereo unspecified)	0	14.1µM	0	0	0
CN1OC[C@@H]2CN(Cc3ccc(Cl)cc3)[C@H](c3ccc(N4CCCCC4)cc3)C[C@@H]21	0	-	-	0	15.8µM
CCOc1ccc(-n2c(=O)c3c(C)c(C)sc3n(CC(=O)c3ccccc3)c2=O)cc1	0	-	-	-	-
O=C1C(=O)c2c(C(=O)c3ccccc3)coc2-c2ccccc21	0	0	0	11.2µM	0
NCCCC(N)CC(=O)NC1CNC(=O)C(C2CC(O)N=C(N)N2)NC(=O)/C(=C/NC(N)=O)NC(=O)C(CO)NC(=O)C(CO)NC1=O (stereo unspecified)	0	-	-	-	-
Cc1cc(C=C2C(=O)c3ccccc3C2=O)c(C)n1C	0	0	0	0	0
C#CC1(OC(C)=O)CCC2C3CCC4=CC(OC(C)=O)CCC4C3CCC21C (stereo unspecified)	0	-	-	-	-
CC(C)(C)OC(=O)CN(Cc1ccc(Cl)cc1)Cc1ccc([N+](=O)[O-])s1	0	-	-	-	-
O=C(Nc1cc(Cl)ccc1Cl)C1CCCO1 (stereo unspecified)	0	0	0	?	0
CCOc1ccc(/C(O)=C2/C(=O)C(=O)N(c3ncccn3)C2c2ccc(C)cc2)cc1 (stereo unspecified)	0	0	0	0	0
c1ccc(-c2noc(-c3ccncc3)n2)nc1	?	0	12.6µM	?	0
Nc1ccc2nc(-c3ccccc3)[nH]c2c1	0	0	14.1µM	0	0
S=c1[nH]nc(-c2ccc(Cl)cc2Cl)n1Cc1ccccc1	0	0	?	?	0
Cc1ccsc1/C=N\NC(=O)c1n[nH]c2c1CCC2	0	0	10µM	0	0[11.6 µM]
C/C(=N\Nc1nc2ccccc2s1)c1cccs1	0	?	0	35.5µM	?
Cc1nnc(SC2CC(=O)N(c3ccccc3)C2=O)s1 (stereo unspecified)	0	0	0	39.8µM	0
CCCCS(=O)(=O)N1C2=NC(C(=O)OC)=C(C(=O)OC)[C@@H]3N(C)c4ccccc4[C@]23C[C@H]1C(=O)OC	-	-	0[11.5 µM]	-	-
CCN(CC)c1ccc(CNc2ccc3c(c2)ncn3C(C)(C)C)cc1	0	0	0	0	28.2µM
CCOc1cc(/C=N/N=C2/NC(=O)C(CC(=O)O)S2)ccc1OCc1ccccc1Cl (stereo unspecified)	0	0	22.4µM	0	0
O=C(COc1ccc(S(=O)(=O)N2CCCCC2)cc1)NCc1ccncc1	0	0	0	0	0
C[C@H]1[C@@H](OC(=O)CCC(=O)O)OC2OC3(C)CC[C@H]4[C@H](C)CC[C@@H]1[C@@]24OO3 (stereo partly specified)	0	-	-	-	-
SMILES	Tb PYK inh	NS1 function inh	LmPK inhibitor	RE007 growth inh	AMA1 RON2 block
CN(C)CS/C(N)=N/[C@H](O)C(Cl)(Cl)Cl	-	0	-	-	-
c1ccc(-c2cnnc(-c3ccccn3)n2)cc1	0	-	-	0	10µM
Cc1c(C(=O)O)cccc1-c1ccc(/C=C2/NC(=O)N(c3ccccc3)C2=O)o1	0	0	0	0	0
CCCCCCCCCCCCCCCC[n+]1cccc2ccccc21	0	0	0	11.2µM	0
Cc1nn(-c2nc3ccccc3[nH]2)c(N)c1-c1ccccc1	0	0	0	28.2µM	0
Cc1cccc(C(=O)NNC(=O)c2c(O)c3ccccc3n(C)c2=O)c1	0	0	0	40µM	0
Cc1cc(C)c(C)c(OCCN2CC(C)OC(C)C2)c1 (stereo unspecified)	0	0	0	0	28µM
O=c1c2cc([N+](=O)[O-])ccc2sn1-c1ccccc1	4.47µM	-	-	5.62µM	0
Cc1ccccc1N1C(=O)CC(Sc2nnc(-c3ccccc3)o2)C1=O (stereo unspecified)	?	0	0	?	0
O=C(O)c1cccnc1SC1CC(=O)N(c2ccccc2)C1=O (stereo unspecified)	0	0	0	0	0
Cn1c(=O)c(C(=O)NNC(=O)c2ccccc2Cl)c(O)c2ccccc21	0	0	0	0	0
c1ccc(-c2cn(C[C@H]3CC[C@H](Cn4cc(-c5ccccn5)nn4)O3)nn2)nc1	0	0	0	0	1µM
CN(C)c1ccc(CNC(=O)C2(C)Cc3c(-c4ccc5c(c4)OCO5)ccnc3O2)cc1 (stereo unspecified)	0	-	-	0	28.2µM
CCc1ccccc1NC(=O)C(=O)c1cc(C)n(-c2ccccc2F)c1C	0	-	-	-	-
CC1(OC(=O)c2cnc3ccccc3n2)C(=O)C=C2C=C3CCCN3C=C2C1=O (stereo unspecified)	-	-	0[11.5 µM]	-	-
O=C(O)[C@@H]1[C@H](C(=O)O)[C@]2(Cl)C(Cl)=C(Cl)[C@@]1(Cl)C2(Cl)Cl	-	0	-	-	-
O=C(Nc1ccc2c(c1)OCO2)c1cccs1	0	0	25µM	?	0
Cc1cc(Nc2cc(F)ccc2C)n2nc(C)nc2n1	0	0	0	0	0
CS(=O)(=O)N(CC(=O)N1CCCCC1)Cc1ccccc1	0	0	0	0	0
O=C(Nc1ccc(Cl)cc1)Nc1ccc(Cl)c(C(F)(F)F)c1	0	-	-	-	-
CCCCc1cc(=O)oc2cc(C)c(CN3CCCC3)c(O)c12	0	0	0	0	0
COC(=O)c1ccc2c(c1O)C(=O)c1ccccc1C2=O	0	0	0	4.47µM	0
O=C(/C=C/Nc1ccccc1F)c1cccs1	?	0	15.8µM	0	0
COc1ccc(-c2cn3nc(N4CCCC(C(=O)NCc5ccccc5C)C4)sc3n2)cc1 (stereo unspecified)	0[15.4 µM]	-	-	-	-
C=CCn1c(CSc2ccc(C)cc2)n[nH]c1=S	3.98µM	0	0	0	0
Nc1ccc2ccccc2c1N=Nc1ccccc1	0	-	-	?	17.8µM
Clc1ccccc1/C=C/c1nc(-c2ccccn2)no1	0	0	3.98µM	?	0
O=C(NCC(=O)N(c1ccc2c(c1)OCO2)C(C(=O)NC1CCCC1)c1ccncc1)c1ccco1 (stereo unspecified)	?	0	0	0	39.8µM
CCC(C)(C)c1ccc(OCCCC[n+]2ccc(C)cc2)c(C(C)(C)CC)c1	0	-	0	?	0
CC12CCC(=O)CC1CCC1C2CCC2(C)C1CCC2(C)O (stereo unspecified)	0	-	-	-	-

Bioassay records from PubChem BioAssay.
